Rows were chosen to be rich in hits. Some 2.4% of all compounds tested hit in one or more screens of this group.
Pol kappa inh-1: DNA polymerase kappa (human) inhibition. purified Pol kappa, fluorescent DNA synthesis assay, 10 min. Potency, µM (doses to about 107 µM), most hits filed as inhibitors. actives 0.53% (n = 400,000)
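Here, compound and 10 nM enzyme are combined for 15 min at room temperature; adding 50 nM substrate (final) starts DNA synthesis, tracked by fluorescence at 0 and 10 min against buffer-only wells.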
Pol beta inh: inhibitors of human DNA polymerase beta | P06746 | Pol beta primer extension/strand displacement, fluorescence kinetic | Potency, µM (top dose mostly 114 µM), most hits filed as inhibitors | actives 1.3% (n = 340,000)
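Homogeneous kinetic assay of primer extension and strand displacement by 10 nM Pol beta, preincubated 15 min at room temperature with compound before 50 nM substrate (final) was added. Read at 0 and 10 min; four-parameter Hill fit.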
FEN1 inh-1: inhibitors of human flap endonuclease 1; P39748; Recombinant FEN1 flap cleavage, fluorescence, 15 min; Potency, µM (doses to about 114 µM), usual class: inhibitors; actives 0.35% (n = 390,000); note: nearly all actives have a fitted effect of over 65% in size
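FEN1 at 10 nM, compound pretreatment for 15 min (room temperature), 50 nM final substrate to initiate; endpoint reads at 0 and 15 min; DMSO-only plates used as vehicle background.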
Pol eta inh-1: inhibitors of human DNA polymerase eta | Q9Y253 | recombinant Pol eta, fluorescent DNA replication assay | Potency, µM (titrated, usually from 114 µM), actives largely listed as inhibitors | actives 1.2% (n = 390,000) | AID 588591
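Pol eta at 10 nM preincubated with compounds 15 min at room temperature; reaction started with fluorescent substrate (50 nM final) and read kinetically at 0 and 10 min.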
POLI inh: inhibitors of human DNA polymerase iota; Q9UNA4; Pol iota fluorescent replication assay, 10 min; Potency, µM (highest dose often 115 µM), actives largely listed as inhibitors; actives 1% (n = 390,000)
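Fluorescent replication assay read twice, at 0 min and 10 min after adding 50 nM (final) substrate. Enzyme (10 nM) and compounds were first incubated 15 min at room temperature; enzyme-free buffer wells were negative controls.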
WRN helicase inh-1: WRN helicase (human) inhibition | AID 651768 | WRN helicase unwinding, fluorescent forked duplex, kinetic | Potency, µM (doses to about 114 µM), usual class: inhibitors | actives 0.46% (n = 360,000) | Q14191; note: nearly all actives have a fitted effect of over 55% in size
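Screening of the MLSMR collection measured strand separation of a quenched forked DNA duplex (100 nM) by 20 nM WRN with 2 mM ATP, all final. Compounds were preincubated with enzyme 15 min at room temperature.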
Pol kappa inh-2: Pol kappa (human) inhibition, cherry-pick confirmation; shares compounds with Pol eta inh-1; purified Pol-kappa, fluorescent strand-displacement substrate; Potency, µM, actives largely listed as inhibitors; actives 76% (n = 920)
Pol eta inh-2: confirmation of human DNA polymerase eta inhibitors; shares compounds with Pol eta inh-1; Pol eta primer extension, TAMRA/BHQ fluorescence, 10 min; Potency, µM, hits mostly inhibitors; actives 64% (n = 2,600)
FEN1 inh-2: confirmation of human FEN1 inhibitors; shares compounds with FEN1 inh-1; FEN1 flap cleavage, TAMRA/BHQ2 fluorogenic DNA substrate; Potency, µM, most hits filed as inhibitors; actives 79% (n = 880); note: nearly all actives have a fitted effect of over 60% in size
WRN helicase inh-2: WRN helicase inhibition, cherry-pick retest. shares compounds with WRN helicase inh-1. WRN helicase DNA unwinding, fluorescence kinetic. Potency, µM (top dose mostly 57.1 µM), usual class: inhibitors. actives 63% (n = 610); note: nearly all actives have a fitted effect of over 65% in size
TO displacement: binds DNA, flagged in WRN inhibitor counterscreen; shares compounds with WRN helicase inh-1; Potency, µM (series often up to 57.1 µM), actives largely listed as inhibitors; AID 720499; thiazole orange DNA binding displacement, fluorescence; actives 10% (n = 610);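 note: drop in dye fluorescence marks compound binding to DNA; nearly all actives have a fitted effect of over 60% in size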
BLM counter: blocks human BLM helicase in WRN counterscreen; shares compounds with WRN helicase inh-1; Recombinant BLM helicase DNA unwinding, red fluorescence; Potency, µM (highest dose often 57.1 µM), usual class: inhibitors; actives 60% (n = 610); note: nearly all actives have a fitted effect of over 60% in size
Numbers stand for hits; 0 = inactive; ? = inconclusive; - = no result given; [ ] = dose if it differs, or a comment. Calls come from the whole dose curve; as a rule, active = well fitted curve in the direction sought with a large enough effect; inconclusive = small, poorly fitted or top-dose-only effect, or another doubt; inactive = no such curve, though single readings can be large; an effect the other way counts as inactive or inconclusive.

SMILES	Pol kappa inh-1	Pol beta inh	FEN1 inh-1	Pol eta inh-1	POLI inh	WRN helicase inh-1	FEN1 inh-2	others
CCN1CCCC1CNC(=O)c1ccc2c(c1)NC(=O)/C(=C\c1ccc(OC)c(OC)c1)S2 (stereo not drawn)	0	?	?	?	0	?	38
O=c1cc(N2CCCCC2)[nH]c(=O)n1C1CCCCC1	0	0	0	0	0	0	-
O=C(c1ccccc1)c1ccc2nc(-c3ccco3)c(-c3ccco3)nc2c1	25.1µM	8.91µM	?	12.6µM	3.98µM	15.8µM	-	Pol kappa inh-2=?;Pol eta inh-2=?;WRN helicase inh-2=15.2µM;TO displacement=24.1µM;BLM counter=8.57µM
c1ccc(C(OC2CCCN(CCc3ccc4c(c3)OCO4)C2)c2ccccc2)cc1 (stereo not drawn)	0	-	-	-	-	-	-
NNc1nc2c(-c3ccc(Cl)cc3)nnn2c2ccccc12	0	?	0	0	0	0	-
NC(=O)c1ccc(N=Cc2ccc([N+](=O)[O-])s2)cc1	0	?	?	31.6µM	50.1µM	0	6.75	Pol eta inh-2=?
O=C(Nc1ncccc1O)c1c(O)c2ccccc2[nH]c1=O	0	?	?	?	0	0[11.6 µM]	?
O=C(O)C1NCCN(C(=O)c2ccc3c(ccc4ccccc43)c2)C1C(=O)O (stereo not drawn)	0	-	-	-	-	-	-
CCC(=O)c1ccc(CCCCCC(=O)O)s1	?	35µM	0	8.9µM	?	?	-	Pol eta inh-2=38;WRN helicase inh-2=22µM;TO displacement=0;BLM counter=22µM
Cc1nc([N+](=O)[O-])cn1CC(O)c1ccc2c(c1)OCCCO2 (stereo not drawn)	0	-	0	-	0	-	-
CC1(C)CC(=O)C(C(C2=C(O)CC(C)(C)CC2=O)c2cccs2)C(=O)C1 (stereo not drawn)	0	0	0	0	?	?	-	WRN helicase inh-2=0;TO displacement=0;BLM counter=0
COC(=O)C(N)Cc1ccc(O)cc1 (stereo not drawn)	0	0	0	0	0	0	-
O=[N+]([O-])c1ccccc1S(=O)(=O)Nc1ccc(S(=O)(=O)Nc2nccs2)cc1	0	0	0	0	?	0	-
O=C(O)/C=C/c1cn(-c2ccccc2)nc1-c1ccc(-c2ccc([N+](=O)[O-])cc2)o1	0	28.2µM	?	31.6µM	?	50.1µM	75.7	Pol eta inh-2=84.9
O=C(O)CCCNc1cc(N2CCN(C3CCCCC3)CC2)c2noc3c2c1C(=O)c1ccccc1-3	?	20µM	?	0	?	-	?	Pol eta inh-2=?;WRN helicase inh-2=6.8µM;TO displacement=0;BLM counter=6.1µM
Cc1ccccc1N1CC(C(=O)Nc2ccc(S(=O)(=O)NCC3CCCO3)cc2)CC1=O (stereo not drawn)	0	0	0	0	0	0	-
CCc1ccc(S(=O)(=O)Nc2cc(SCC(=O)O)c(O)c3ccccc23)cc1	?	?	?	50.1µM	5.62µM	44.7µM	60.1	Pol eta inh-2=?
O=C(CCN1C(=O)/C(=C\c2cccs2)SC1=S)Nc1ccc(C(=O)O)cc1	?	0	?	56.2µM	?	0[11.6 µM]	67.5	Pol eta inh-2=?
COc1ccc(C2C(=O)N(C3CCCCCC3)CC(=O)N2Cc2ccc(C)cc2)cc1 (stereo not drawn)	0	0	0	0	0	-	-
Cc1cc(-c2csc(N)n2)c(C)n1C	0	0	?	?	?	?	-
COc1ccc(C(=O)N2CCC3(CCCN(Cc4cc(C(F)(F)F)cc(C(F)(F)F)c4)C3)CC2)cc1	0	-	-	-	-	-	-
Cc1c(NC(=O)C(C)OC(=O)c2ccc([N+](=O)[O-])s2)c(=O)n(-c2ccccc2)n1C (stereo not drawn)	?	10µM	0	50.1µM	?	0[11.6 µM]	6.01	Pol eta inh-2=?
O=c1ccc2[n+]([O-])c3ccc(O)cc3oc-2c1	?	63.1µM	39.8µM	0	25.1µM	0	60.1	Pol kappa inh-2=23.8
CNC(=O)c1cnc2sc(N3CCCCCC3)nn2c1=O	0	0	0	0	0	-	-
Oc1ccc(N=Nc2ccccc2-c2nn[nH]n2)c(O)c1	0	31.6µM	?	22.4µM	0	0[11.6 µM]	37.9	Pol eta inh-2=53.6
SMILES	Pol kappa inh-1	Pol beta inh	FEN1 inh-1	Pol eta inh-1	POLI inh	WRN helicase inh-1	FEN1 inh-2	others
O=C(/C=C/c1ccco1)NC(=S)Nc1ccccc1N1CCCC1	0	0	?	0	0	0	-
O=C(O)c1cccc(NC(=O)c2ccc(N3C(=O)c4ccc(C(=O)Nc5cccc(C(=O)O)c5)cc4C3=O)cc2)c1	0	0	0	0	0	0	-
CC(C)Nc1cc(N2CCN(C3CCCCC3)CC2)c2noc3c2c1C(=O)c1ccccc1-3	0	0	0	0	0	-	-
CC(=O)c1c(C)oc2ccc(NS(=O)(=O)c3ccc(C)cc3)cc12	0	0	0	0	0	0	-
Cn1nc(-c2ccc(OCC(=O)Nc3ccc(Cl)cc3)cc2)c2ccccc2c1=O	0	7.94µM	?	0	0	-	33.8	Pol kappa inh-2=42.3
O=C1/C(=C/C=C/c2ccco2)SC(=S)N1c1ccc(O)cc1	7.9µM	3.2µM	14µM	3.5µM	?	32µM	-	Pol eta inh-2=60;WRN helicase inh-2=12µM;TO displacement=?;BLM counter=8.6µM
O=[N+]([O-])c1c(NCCCO)cc(Sc2ccc(Cl)cc2)c2nonc12	0	0	?	0	0	0	-
O=C(CCCn1c(=O)c2sccc2n(Cc2c(F)cccc2Cl)c1=O)NCc1ccccc1	0	0	0	-	0	-	-
Cc1ccc(NC(=O)c2cc3ccccc3oc2=N)cc1	0	0	0	0	?	0	-
O=[N+]([O-])c1c(Nc2ccc(O)cc2)cc(Cl)c2nonc12	0	0	?	50.1µM	3.55µM	?	-	Pol eta inh-2=?;WRN helicase inh-2=?;TO displacement=34.1µM;BLM counter=?
N#CC1=C(S)N(c2ccc(F)cc2)C(c2cccs2)NC1=O (stereo not drawn)	0	0	0	0	0	0	-
Cc1ccc(-c2csc(NC(=O)/C=C/c3ccco3)c2C(=O)O)cc1	50µM	28µM	0	28µM	?	40µM	-	Pol eta inh-2=?;WRN helicase inh-2=?;TO displacement=0;BLM counter=?
O=C(O)c1ccc(/C=C/c2nc3ccccc3c(=O)[nH]2)cc1	0	0	0	0	?	0	-
CC[N+](CC)(CC)CCCCOc1ccc2c(c1)C(=O)c1cc(OCCCC[N+](CC)(CC)CC)ccc1-2	0	0	12.6µM	?	?	50.1µM	21.3	Pol eta inh-2=?
O=C1NC(=Nc2ccccc2Cl)S/C1=C\c1ccc(C(=O)O)cc1	0	0	0	?	0	0	-
COc1ccc(-c2cn3cccnc3n2)cc1NC(=O)Nc1cc(C)ccc1C	0	0	0	79µM	?	-	-	Pol kappa inh-2=15;Pol eta inh-2=?;WRN helicase inh-2=15µM;TO displacement=0;BLM counter=6.8µM
COc1ccc(Sc2ccc(/C=C3\C(=O)NN(c4ccccc4)C3=O)o2)cc1	?	45µM	0	25µM	18µM	?	-	Pol eta inh-2=?;WRN helicase inh-2=22µM;TO displacement=0;BLM counter=22µM
C/C(=N/NC(=O)c1cc2ccccc2cc1O)C1C(=O)c2ccccc2C1=O	?	?	50µM	14µM	32µM	45µM	60	Pol eta inh-2=?;WRN helicase inh-2=15µM;TO displacement=3.4µM;BLM counter=15µM
